D1 antagonist: blocks dopamine activation of the human D1 receptor | 360,000 tested, 3.2% active | HEK293 TREx D1 cells, calcium flux, dopamine EC80; stronger effect = lower value | P21728 | activity change, negative = inhibition, % at 10 µM; in the data active = activity change below about -30%; also: % is scaled to controls: 0 for no effect and ±100 for the full control effect
Target sequence (P21728 whole entry, looked up): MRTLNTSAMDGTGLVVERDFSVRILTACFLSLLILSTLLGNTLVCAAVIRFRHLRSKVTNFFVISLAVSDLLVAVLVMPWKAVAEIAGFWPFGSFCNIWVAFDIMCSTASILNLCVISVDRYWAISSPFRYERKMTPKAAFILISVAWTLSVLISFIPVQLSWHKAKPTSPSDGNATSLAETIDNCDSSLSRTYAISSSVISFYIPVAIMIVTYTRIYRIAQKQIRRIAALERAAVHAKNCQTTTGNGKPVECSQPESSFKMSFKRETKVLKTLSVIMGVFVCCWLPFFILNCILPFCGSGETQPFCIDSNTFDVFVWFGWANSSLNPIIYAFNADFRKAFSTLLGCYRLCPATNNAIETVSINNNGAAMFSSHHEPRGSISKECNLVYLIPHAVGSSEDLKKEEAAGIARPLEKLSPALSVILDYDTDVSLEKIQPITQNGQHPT
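Antagonism measured as reduced calcium response to an EC80 dopamine addition following 180 s compound pre-read; cells were inducible HEK293 Trex D1 plated overnight at 30 C, read kinetically at 1 cycle/sec.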
TRHR enhancer: allosteric enhancers of human TRH receptor; P34981; TRHR cells, fluo-8 calcium fluorescence, EC20 TRH enhancement; enhancement, % at 2 µM; 360,000 tested, 0.66% active; in the data active = enhancement above about 30%; also: 0% is about no effect
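TRHR-expressing cells loaded with fluo-8 calcium dye were read kinetically (ex 480/em 530) during compound addition, then stimulated with an EC20 of TRH (10 nM final). Enhancement of the Gq-mediated intracellular calcium response was scored.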
D1 ag: agonists of human D1 dopamine receptor. P21728. HEK293 T-REx D1 cells, calcium flux, agonist mode. activation, % at 2 µM. 360,000 tested, 1% active; also: 0% is about no effect
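Tetracycline-induced HEK293 TREx D1 cells, force-coupled to calcium signalling, were dye-loaded with a no-wash calcium kit. Compound was pin-added after a 10 s baseline. Fluorescence was read kinetically at 1 cycle/s for 180 s, with calcium rises flagged as agonism.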
D1 potentiator: enhances dopamine response at the human D1 receptor. potentiation, % at 10 µM. P21728. 360,000 tested, 0.036% active. HEK293 TREx D1 cells, calcium flux, dopamine EC20 potentiation; in the data active = potentiation above about 30%; also: 0% is about no effect
TRHR ag: TRH receptor (human) agonism; TRHR cells, calcium flux fluo-8, FDSS agonist mode; activation, % at 2 µM; P34981; 360,000 tested, 0.18% active; AID 493084; also: 0% is about no effect
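Steps: seed TRHR cells overnight; add fluo-8 no-wash Ca dye, RT 30 min–1.5 h; record 10 s baseline; pin-transfer compounds; monitor fluorescence 1 cycle/s for the agonist window. Calcium increases flag candidate agonists.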
An asterisk follows results filed as active; . = no result given; ! = not active in a repeat. This is a sample that favours compounds with a hit; in the whole collection about 4.6% have one here. Rule as the data show it, unless noted: active = activation above about 30%; inactive = the rest.

SMILES	D1 antagonist	TRHR enhancer	D1 ag	D1 potentiator	TRHR ag
O=C(CCc1nc2ccccc2[nH]c1=O)OCc1ccc(S(=O)(=O)N2CCOCC2)cc1	-7	36*	1	1	0
Cc1ccc(S(=O)(=O)NC(CC(C)C)C(=O)NCC(c2ccco2)N2CCCCC2)cc1 (stereo unspecified)	13	0	3	-6	-1
COc1cccc(C2c3c(-c4ccccc4O)n[nH]c3C(=O)N2CCc2ccc(OC)c(OC)c2)c1 (stereo unspecified)	6	0	-2	0	0
COc1ccc(N=C(N)SCc2ccccn2)cc1	-43*	-8	21	-10	14
COc1ccc(C(=O)Nc2ccc(SC(F)F)cc2)cc1	-5	10	46*	-8	0
CC(CC(=O)NCc1ccc(Cl)cc1)c1ccccc1 (stereo unspecified)	2	34*	2	-5	0
C[C@@H]1CN(C(=O)c2ccc(OC3CCN(S(=O)(=O)N(C)C)CC3)cc2)C[C@H](C)O1	-30*	5	3	2	0
O=C(C1COc2ccccc2O1)N1CCN(c2nc3ccc([N+](=O)[O-])cc3s2)CC1 (stereo unspecified)	-24	-7	6	0	0
CCCNC(=O)CCc1c(C)nc2nc(CNC(=O)c3ccccc3)nn2c1C	4	-9	1	-2	1
CC(=O)Nc1ccc(OCCC[n+]2ccccc2)cc1	-2	2	1	-6	1
Cc1cc(C)c(NC(=O)CN(C)CC(=O)N(C)CC(=O)Nc2c(Cl)cccc2Cl)c(C)c1	-12	-3	-1	-16	-1
COc1cc(C(=O)OCc2cccc(OC)c2OC)ccc1OCC(=O)N1CCOCC1	0	-7	2	-4	0
N#Cc1cccc(C(=O)OCC(=O)NC(=O)NC2CCCCC2)c1	-2	-2	5	-3	0
COc1ccc2c(c1)nc(SCC(=O)C(C)(C)C)n2C	-13	-15	-1	-4	0
Cc1ccc(NC(=O)N2CCC(CN3CCCCCC3)CC2)c(Cl)c1	4	2	-2	-1	0
Cc1ccc(NC(=O)CCSc2ccccc2)c(C)c1	-30*	2	0	5	-1
CC(C)(C)c1ccc(-n2ncc3c2CCCC3NC(=O)CCN2CCCCC2=O)cc1 (stereo unspecified)	-5	17	7	1	1
CCOC(=O)C1=C(CC)OC(N)=C(C#N)C1c1ccc(OC)c(C)c1OC (stereo unspecified)	-8	-3	26	-2	7
CCOc1ccc(CCNC(=O)c2ccc(=O)[nH]c2)cc1OCC	5	-1	1	-6	0
CN(C)c1cccc(/C=C(\C#N)c2ccccc2)c1	-32*	17	-1	0	-1
COC(=O)c1nc2ccc(C)cn2c1F	-58*	-4	0	-4	0
Cc1ccc(C(=O)/C=C/Nc2ccc(S(=O)(=O)Nc3cc(C)nc(C)n3)cc2)cc1	-57*	-2	8	-3	0
CCOC(=O)N1CCN(Cc2nc3cc(NC(=O)c4ccc(F)cc4)ccc3n2C(C)C)CC1	3	-3	-1	-1	-1
Cc1oc(-c2ccc(Cl)cc2)nc1CN1CCCC(C(=O)NCCc2ccc(Cl)cc2)C1 (stereo unspecified)	-12	2	7	-3	0
O=S(=O)(c1ccc(SCCOc2ccccc2Cl)nc1)N1CCCC1	10	-2	38*	.	2
SMILES	D1 antagonist	TRHR enhancer	D1 ag	D1 potentiator	TRHR ag
COc1ccc(Nc2oc(-c3cccs3)nc2C#N)cc1	-43*	-6	2	-10	-1
Cc1cc2[nH]c3c(=O)n(Cc4ccccc4F)ncc3c2s1	-72*!	-6	0	-4	0
O=C(Nc1cc(S(=O)(=O)N2CCCCC2)ccc1Cl)c1ccccc1NS(=O)(=O)c1ccc(F)cc1	-33*	-2	17	-3	3
CCC(C)(C)NC(=O)C1CCC(CNS(=O)(=O)c2cccc3nsnc23)CC1 (stereo unspecified)	-40*	-4	6	0	0
CCOC(=O)c1c(C)[nH]c(C)c1S(=O)(=O)N(C)CC(=O)Nc1cc(C)ccc1OC	-40*	-2	0	-7	-1
COc1ccc(CNc2ncc(-c3ccc(F)cc3)n2C)c2ccccc12	-36*	2	12	-11	0
Cc1cc(C(=O)NNC(=O)/C=C/c2ccco2)c(C)o1	2	-2	2	-2	0
COc1cc(C(=O)NNC(=O)C2CCC2)cc(OC)c1OC	-48*	4	3	-5	0
Cc1cccc(C)c1NC(=O)C(NC=O)c1ccccc1Cl (stereo unspecified)	-83*	1	1	2	0
COCCNC(=O)c1ccc2c(c1)S(=O)(=O)c1cc(Cl)ccc1C2=O	-17	2	0	-2	1
COc1ccc(N2C(=O)CC(Nc3ccc(C(=O)O)cc3)C2=O)cc1OC (stereo unspecified)	12	-2	2	2	1
COc1cc(Cl)c(C)cc1NC(=O)COc1ccccc1[N+](=O)[O-]	0	32*	-1	-4	0
O=C(NCCCN1CCN(c2ccc(F)cc2)CC1)Nc1ccccc1Cl	-67*	2	43*	0	-1
CC(=O)N1c2ccc(S(=O)(=O)N3CCCC(C(=O)NC4CCCC(C)C4C)C3)cc2CC1C (stereo unspecified)	-3	0	2	-5	-2
COc1ccccc1NC(=S)NCc1ccccc1Cl	-11	37*	-2	-5	0
Cc1cc(NC(=O)c2cc(-c3cccs3)on2)no1	-42*	-9	7	-10	1
C=CCc1ccccc1OCC(O)CN1CCN(c2ccc(OC)cc2)CC1 (stereo unspecified)	-64*	-1	5	-8	-1
CCOc1ccc(NC(=O)CSc2nc3ccsc3c(=O)n2C(C)CC)cc1 (stereo unspecified)	46	-10	1	0	0
COc1cc(OC)cc(C(=O)NC(=S)N2CCCCCC2)c1	-3	3	2	-1	0
Cc1ccccc1-n1nnnc1SCc1csc(-c2ccccc2)n1	-35*	-5	12	-10	1

Compound activity as filed in PubChem.
